Results from publication PMC9574860, “Chemical Toolkit for PARK7: Potent, Selective, and High-Throughput” (Journal of Medicinal Chemistry, 2022).
About 400 (5.1%) of roughly 7,900 compounds showed an effect of 50% or more. For the sample, strong results were picked, then their nearest neighbours and some compounds at random.

The compounds below were run against Parkinson's disease protein 7 (PARK7/DJ1) (human, UniProt Q99497) (assay: primary screen, percent inhibition; read as competition with a fluorescent probe by fluorescence polarization; higher = more effect of the substance). Settings: 100 µM.
Description: The screen was conducted using the conditions as described above in 1536-well plates (Corning 3724) with a reaction volume of 8 μL per well. The compound library containing 7887 covalent fragments was purchased at Enamine Ltd. and received as 100 mM DMSO stocks in 384 well LDV Echo plates (Labcyte LP-0200). Stock solutions of 0.26 μM PARK7 and 80 nM JYQ-107 were prepared. Using a Labcyte Echo550 acoustic dispenser, 8 nL of the DMSO stock solution of the library compounds was transferred from the source plates into the empty 1536-well screening plates to obtain a 100 μM final compound concentration. Next, PARK7 (6 μL, final concentration 0.2 μM) was dispensed using a Biotek MultiflowFX liquid dispenser and incubated for 2 h, followed by dispensing the probe JYQ-107 (2 μL, final concentration 20 nM). After 2 h incubation, the FP signal was recorded on a BMG Labtech PHERAstar plate reader (λex/em 480/520 nm). The relative loss of FP signal compared with reference controls was used to calculate the remaining enzyme activity.

Chain of Parkinson's disease protein 7 (PARK7/DJ1) (Q99497 whole entry, looked up, the tested form may be a part): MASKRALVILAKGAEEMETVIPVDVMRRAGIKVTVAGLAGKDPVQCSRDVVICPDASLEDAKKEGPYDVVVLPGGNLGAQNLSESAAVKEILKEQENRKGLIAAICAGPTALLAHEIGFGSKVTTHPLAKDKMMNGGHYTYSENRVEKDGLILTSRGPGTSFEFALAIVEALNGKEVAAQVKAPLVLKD

Row | Compound | Inhibition %
1 | C=CC(=O)N1CCN(S(=O)(=O)CC)C[C@H]1C | 12.6%
2 | COc1ccc(NC(=O)CCl)cc1 | 55.2%
3 | O=C(CCl)c1ccc(CC(=O)N2CCOCC2)s1 | 7.37%
4 | CN(Cc1ccc(-c2ccc(Cl)cc2)o1)C(=O)CCl | 79.2%
5 | CC1CC(Sc2nncn2-c2ccccc2F)C(=O)O1 (stereo not drawn) | 0.0122%
6 | N#Cc1cc(C(=O)NCC2CCc3nccn3C2)c[nH]1 (stereo not drawn) | 16.5%
7 | CN(C)S(=O)(=O)c1ccc2c(c1)CCCN2C(=O)CCl | 8.14%
8 | O=S(=O)(F)Cc1ccccc1Cl | 7.95%
9 | O=C(CCl)N(C1CCCC1)C1CC1 | 51.2%
10 | CC1(CO)CCCC1Nc1ccc(C#N)nc1 (stereo not drawn) | 6.61%
11 | CCC(=O)N1CCCC1C1CCCN1C1CCOC1=O (stereo not drawn) | 8.79%
12 | C=CC(=O)NC1CC(OCC)C12CCCCC2 (stereo not drawn) | 4.59%
13 | C=CC(=O)Nc1cccc2c1CCN(S(C)(=O)=O)C2 | 3.82%
14 | Cn1ccc(NS(=O)(=O)C=Cc2ccccc2)n1 | 11.1%
15 | CC1(C)OB(c2cncc(F)c2)OC1(C)C | 4.04%
16 | O=C(CCl)Nc1ccc(S(=O)(=O)C(F)F)cc1 | 65.8%
17 | O=C1OCCC1N1CC=C(c2c[nH]c3ccccc23)CC1 (stereo not drawn) | 4.4%
18 | Cc1sc(NC(=O)CCl)c(C#N)c1C | 9.37%
19 | CC1CC1C(=O)N1CCCCC1CCS(=O)(=O)F (stereo not drawn) | 57.7%
20 | CN(CC(=O)Nc1ccc(Cl)cc1)C(=O)CCl | 75.9%
21 | CS(=O)(=O)NCCc1ccc(C(=O)CCl)cc1 | 82.8%

Row | Compound | Inhibition %
22 | CC1(C)OB(c2ccc(OCCS(C)(=O)=O)cc2)OC1(C)C | -1.19%
23 | Cc1noc(C)c1CNC(=O)CCl | 46.7%
24 | CCC(NC(=O)CCl)c1ccc(Br)cc1 (stereo not drawn) | 5.16%
25 | COc1ccc(CS(=O)(=O)F)cc1[N+](=O)[O-] | 18.4%
26 | O=C1OCCC1N1CCN(c2nccs2)CC1 (stereo not drawn) | 2.57%
27 | C=CC(=O)NC1CC(=O)N(CC)C1 (stereo not drawn) | 8.72%
28 | COc1ccc(NC(=O)CCl)cc1Cl | 28.1%
29 | C=CC(=O)N1CCC(CS(C)(=O)=O)C1 (stereo not drawn) | 4.28%
30 | C=CC(=O)Nc1ccc2sncc2c1 | 97.4%
31 | O=C(c1cccs1)N1CCC(CS(=O)(=O)F)C1 (stereo not drawn) | 97.1%
32 | COc1ccc(C(=O)CCl)cc1 | 3.52%
33 | N#Cc1nc(N2CC[C@H](O)C2)ccc1Cl | 9.73%
34 | C=CC(=O)NCCN1C(=O)CNC1=O | 12.9%
35 | COC(=O)c1sccc1NC(=O)CCl | 3.83%
36 | O=C1SCCN1CC(=O)N1CCCc2ccccc21 | 7.03%
37 | ClCCCc1cccnc1 | 7.37%
38 | C=CC(=O)NCCc1nc2ccc(F)cc2n1C | 3.72%
39 | Cc1c(NC(=O)c2cccnc2S)cnn1CCC(C)C | 3.61%
40 | NC(=O)CN(C1CCCC1)S(=O)(=O)C=Cc1ccccc1 | 7.09%
41 | CCN(CCC#N)S(=O)(=O)C=Cc1ccccc1Cl | 6.99%
42 | N#Cc1ccc(N2CCC3(CCOC3)C2)cn1 (stereo not drawn) | -4.97%

Row | Compound | Inhibition %
43 | C=CC(=O)NC1CC2(COC(C)C2)C1 (stereo not drawn) | 8.04%
44 | OB(O)c1ccc(OCC2CCCCO2)cc1 (stereo not drawn) | 27.9%
45 | C=CC(=O)NC1COc2cc(Cl)ccc2C1 (stereo not drawn) | 6.51%
46 | CC1(S(=O)(=O)NC2CN(c3ccc(F)cc3)C2=O)CC1 (stereo not drawn) | 10.3%
47 | CN(C(=O)c1cc(C(N)=O)cs1)C1CC(C)(C)OC1=O (stereo not drawn) | 7.6%
48 | CC1CCN(C(=O)C=Cc2cn(C)c(=O)n(C)c2=O)CC1 | 10.9%
49 | O=C(CCl)Nc1cccc(Oc2ccccc2)c1 | 55.6%
50 | CN(Cc1ccco1)c1ccc(C#N)nc1 | 25.1%
51 | N#CSc1ccc(NC(=O)CCl)c(Cl)c1 | 55.8%
52 | Cn1cc(S(=O)(=O)Oc2cnc3ccccc3c2)cn1 | 6.55%
53 | NC(=O)c1ccc(NC(=O)CCl)cc1 | 35.3%
54 | COc1cc(SC#N)ccc1O | 15.4%
55 | Cl.ClCCN1CC2CCC(C1)O2 | 3.05%
56 | CCn1cc(CCCl)cn1 | 5.4%
57 | O=C1OCCC1n1nnc(-c2ccc(F)cc2)n1 (stereo not drawn) | 4.53%
58 | Cc1noc(C)c1C(=O)CCl | 13.5%
59 | N#Cc1ccc(Cl)cc1N1CCC(C2OCCO2)CC1 | 2.51%
60 | Cn1cc(B2OC(C)(C)C(C)(C)O2)cn1 | 4.89%
61 | Cn1cc(NS(=O)(=O)c2ccc(S(=O)(=O)F)cc2)cn1 | 33%
62 | CC1CC(N2CCCCC2Cn2cncn2)C(=O)O1 (stereo not drawn) | 1.57%
63 | C=CC(=O)N1CCC(c2ncc(C)s2)CC1 | 1.87%
